The structures appear in SMILES notation. “And” between values parts separate entries of the source, which are not always exact repeats. Equal entries are not always repeated. Inconclusive results are not listed. The source holds several records for some structures; these can differ, active in one and inactive in another. The source made the active and inactive calls. How the source made its calls, unless noted: active means hit-call score of the fitted dose curve at least 0.9, where 1 is the maximum; inconclusive means response in the unintended direction; inactive means score below 0.9.

The nature of experiment [1]: TOX21_p53_BLA_p3_viability: Viability Assessment in the Tox21 HCT-116 p53 Agonism Beta-lactamase Assay, Phase 3 (AID 2283593).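 Further: cells exposed to compound for 16 h before reading.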 In short, it runs like this:
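HCT116 cells, 4000/well, dosed 5 h after plating by pin transfer (217-fold dilution from DMSO stock) and incubated 16 h at 37C, 5% CO2. Viability read as ATP luminescence with CellTiter-Glo after 30 min at room temperature.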

Experiment [2] can be described thus: TOX21_p53_BLA_p4_viability: Viability Assessment in the Tox21 HCT-116 p53 Agonism Beta-lactamase Assay, Phase 4 (AID 2283597).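 Further: hits lower the luminescence signal meaning cytotoxicity.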 In short, it runs like this:
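Readout: ATP luminescence (CellTiter-Glo), measured 30 min after reagent addition at RT. The reagent followed a 2 h CCF4-AM incubation, and the cells had been exposed to compound for 16 h at 37C.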

Experiment [3] concerns the target Cellular tumor antigen p53 (Homo sapiens) (UniProt P04637). As to the kind of experiment: TOX21_p53_BLA_p5_ratio: Tox21 HCT-116 p53 Agonism Beta-lactamase Assay, Ratio, Phase 5 (AID 2283599). Summed up:
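HCT-116 p53-bla cells (4000/well) plated 5 h, dosed with compound (217-fold DMSO dilution) for 16 h at 37 C; CCF4-AM substrate 2 h at room temperature. Activity is the 460/530 nm emission ratio (405 nm excitation), fitted in gain-of-signal direction versus DMSO.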

Experiment [4] can be described thus: TOX21_p53_BLA_p5_viability: Viability Assessment in the Tox21 HCT-116 p53 Agonism Beta-lactamase Assay, Phase 5 (AID 2283600). In short, it runs like this:
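Workflow: seed 4000 cells per well, wait 5 h, add compounds (DMSO, 217-fold dilution), incubate 16 h, load CCF4-AM 2 h, add CellTiter-Glo, read luminescence after 30 min.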

Experiment [5] deals with Cellular tumor antigen p53 (Homo sapiens) (UniProt P04637). As to the kind of experiment: TOX21_p53_BLA_p2_ratio: Tox21 HCT-116 p53 Agonism Beta-lactamase Assay, Ratio, Phase 2 (AID 2283592). Summed up:
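Plated HCT116 p53-bla cells (4000/well) received compound after 5 h, then 16 h at 37C/5% CO2. CCF4-AM added, 2 h RT. Ratio of 460 to 530 nm emission taken as the p53 reporter signal.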

The target is the same in experiment [6]. The experiment can be described thus: TOX21_p53_BLA_p3_ratio: Tox21 HCT-116 p53 Agonism Beta-lactamase Assay, Ratio, Phase 3 (AID 2283596). Summed up: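 Cells were seeded at 4000/well, rested 5 h at 37C, then dosed with DMSO compound solutions (217-fold dilution) for 16 h. CCF4-AM substrate was loaded for 2 h at room temperature, and the 460/530 nm emission ratio was fitted for gain of signal versus DMSO.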

Experiment [7] shares this target. As to the kind of experiment: TOX21_p53_BLA_p4_ratio: Tox21 HCT-116 p53 Agonism Beta-lactamase Assay, Ratio, Phase 4 (AID 2283601). Summed up: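 HCT-116 p53 beta-lactamase reporter cells (4000/well) preincubated 5 h, then compound (217-fold dilution of DMSO stock) for 16 h at 37C. CCF4-AM substrate added 2 h at room temperature; 460/530 nm emission ratio fitted upward versus DMSO.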

A short description of experiment [8]: CCTE_Harrill_HTTr_Viability_MCF7: CCTE's 6-hour Cell Viability Assessment for the High-Throughput Transcriptomics (HTTr) Platform, in MCF-7 cells cultured in DMEM + 10% fetal bovine serum, Harrill Lab (AID 2284010; active means hit-call score of the fitted dose curve at least 0.9, where 1 is the maximum; inactive means score below 0.9). In short, it runs like this: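 Read-out is propidium iodide gain of signal by high-content imaging, reflecting membrane integrity loss. Measurements are taken 6 h after dosing, eight concentrations per chemical, with DMSO serving as baseline for bidirectional curve fitting.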

Experiment [9] in a line: CCTE_Harrill_HTTr_Apoptosis_MCF7: CCTE's 6-hour Apoptosis Assessment for the High-Throughput Transcriptomics (HTTr) Platform, in MCF-7 cells cultured in DMEM + 10% fetal bovine serum, Harrill Lab (AID 2284011; active means hit-call score of the fitted dose curve at least 0.9, where 1 is the maximum; inactive means score below 0.9). Summed up:
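MCF-7 (DMEM + 10% FBS), 384-well; 8-pt dilution series, 6 h chemical exposure; caspase-3/7 activation via CellEvent Caspase 3/7 Green, HCI; bidirectional fit vs DMSO.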

For experiment [10], the target named is Thyroid hormone receptor alpha (Rattus norvegicus) + Thyroid hormone receptor beta (Rattus norvegicus) (UniProt P18113+P63059). The experiment can be described thus: TOX21_TR_LUC_GH3_Antagonist_Followup: Tox21 GH3 Thyroid Hormone Receptor Antagonism Luciferase Follow-Up Assay (AID 2283942). Summed up: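 Luminescence read-out (ONE-Glo, 30 min at room temperature) in GH3 reporter cells challenged with 1.0 nM T3 final. Compounds ran at 92 uM to 5nM over 15 concentrations for 24 h; DMSO served as negative control and baseline.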

The nature of experiment [11]: TOX21_TRB_BLA_Antagonist_Followup_viability: Viability Assessment in the Tox21 Thyroid Hormone Receptor beta Antagonism Beta-lactamase (BLA) Follow-Up Assay (AID 2283961). In short, it runs like this: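 TRβ-bla HEK293T (human TRβ LBD fused to GAL4 DBD), 3,000 cells/well, 2% charcoal-stripped FBS, phenol red-free medium; 18 h compound exposure, 37C; CellTiter-Glo 30 min RT; luminescence, loss-of-signal readout.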

Experiment [12] in a line: TOX21_TR_RXR_BLA_Antagonist_Followup_viability: Viability Assessment in the Tox21 Thyroid Hormone Receptor beta Retinoid X Receptor alpha (RXRa) Antagonism Beta-lactamase (BLA) Follow-Up Assay (AID 2283979). In short, it runs like this: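 RXRa-bla HEK293T cells (2,500/well, phenol red-free DMEM, 2% charcoal-stripped FBS) were attached 5 h, then exposed to compounds at 11 concentrations in triplicate for 16 h at 37C. Viability measured by CellTiter-Glo ATP luminescence, bidirectional fitting versus DMSO.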

Sequence of Cellular tumor antigen p53 (Homo sapiens) (P04637 whole entry, looked up): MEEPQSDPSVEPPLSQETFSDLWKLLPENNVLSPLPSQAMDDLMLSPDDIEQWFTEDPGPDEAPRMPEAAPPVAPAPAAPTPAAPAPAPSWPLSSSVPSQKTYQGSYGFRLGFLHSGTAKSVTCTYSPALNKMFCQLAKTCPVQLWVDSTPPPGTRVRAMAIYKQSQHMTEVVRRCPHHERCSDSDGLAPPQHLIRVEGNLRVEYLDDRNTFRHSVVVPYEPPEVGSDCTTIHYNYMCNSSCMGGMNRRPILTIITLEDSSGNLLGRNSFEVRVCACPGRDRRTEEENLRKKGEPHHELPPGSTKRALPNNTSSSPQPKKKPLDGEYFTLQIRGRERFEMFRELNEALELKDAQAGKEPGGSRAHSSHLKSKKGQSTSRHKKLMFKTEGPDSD

For `CC1CS(=O)(=O)CCN1N=Cc1ccc([N+](=O)[O-])o1` (configuration not stated), the molecule was called inactive in experiment [1], in [2], in experiment [3] and in experiment [4].
With `COCC(O)CO` (configuration not stated), the result in [5], in experiment [6], in experiment [2], in [3], in [4] and in experiment [7] was inactive.
As to `N[C@@H](CSSC[C@H](N)C(=O)O)C(=O)O`, the outcome in [5], in experiment [6], in experiment [2], in experiment [4] and in experiment [7] was inactive.
As to `OC[C@H]1O[C@H](O[C@H]2O[C@H](CO)[C@@H](O)[C@H](O)[C@H]2O)[C@H](O)[C@@H](O)[C@@H]1O`, the result in experiment [1], in experiment [6], in experiment [3] and in experiment [4] was inactive.
For `CC(=O)OC(C(=O)c1ccccc1)c1ccccc1` (configuration not stated), the outcome in experiment [5], in experiment [2], in experiment [3] and in experiment [7] was inactive.
For the molecule `NC(=O)c1ccncc1`, the molecule was called inactive in experiment [2], in experiment [3] and in experiment [7].
As for `CCOc1ccc(NC(=O)OC(C)C)cc1OCC`, the result in experiment [5], in [2], in experiment [3] and in experiment [7] was inactive.
Regarding `Cc1cnc(C(=O)NCCc2ccc(S(=O)(=O)NC(=O)NC3CCCCC3)cc2)cn1`, the outcome in [5], in experiment [6], in experiment [2], in experiment [3], in experiment [4] and in [7] was inactive. Moreover, the outcome in experiment [8] and in experiment [9] was inactive.
For `C=CCn1cc[n+](C)c1`, the outcome in experiment [5], in experiment [6], in [3], in experiment [4] and in experiment [7] was inactive.
In the case of `CC(C)(C)NCC(O)c1ccc(O)c(CO)c1` (configuration not stated), the result in [1], in [6], in experiment [2], in experiment [3], in [4] and in [7] was inactive.
For the molecule `CCS(=O)(=O)CCn1c([N+](=O)[O-])cnc1C`, the molecule was classed as inactive in experiment [1], in experiment [6] and in experiment [7].
As to `[O-][n+]1cccc(CO)c1`, the molecule was classed as inactive in experiment [1], in experiment [6], in [2] and in experiment [3].
Consider `CCn1cc(C(=O)O)c(=O)c2cc(F)c(N3CCNCC3)cc21`, for which the outcome in [5], in [6], in experiment [2], in experiment [3] and in experiment [7] was inactive.
Consider `C[C@@H]1O[C@@H](OC[C@H]2O[C@@H](Oc3c(-c4ccc(O)c(O)c4)oc4cc(O)cc(O)c4c3=O)[C@H](O)[C@@H](O)[C@@H]2O)[C@H](O)[C@H](O)[C@H]1O`, for which the outcome in experiment [5], in experiment [2], in experiment [3], in experiment [4] and in experiment [7] was inactive.
With `N#Cc1ccc(C(=O)O)cc1`, the call in experiment [1], in experiment [2], in experiment [3], in experiment [4] and in experiment [7] was inactive.
For the molecule `Nc1ccc2cc3ccc(N)cc3nc2c1`, the AC50 is 968 nM (active) and 3.15 µM (active) in experiment [5]; 2.62 µM (active) and 5.87 µM (active) in [6]; 2.96 µM (active) and 4.81 µM (active) in experiment [3]; 1.64 µM (active) and 3.71 µM (active) in [7]; 13.1 µM (active) in [10]; 19.5 µM (active) in [11]. Further, the result in experiment [11] and in experiment [12] was inactive.
Consider `COc1ccc(NC(C)=O)cc1`, for which the result in experiment [5], in [2] and in experiment [4] was inactive.

By AC50 is commonly meant the concentration at which the activity in the assay is half-maximal.

The record behind these values is PubChem BioAssay (EPA / NIEHS).
